# Bioassay records as filed in PubChem BioAssay.
# HCMV inh: blocks human cytomegalovirus replication; HFF cells, HCMV-luciferase reporter, 72 h; hits give low values; activity change, negative = inhibition, % at 57.5 µM; hit rate 4.5% among 410,000; AID 1259415; in the data active means activity change below about -60%; inconclusive means no clear call, values can overlap the other calls; inactive means above about -39%
#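 Luciferase read-out from HCMV-luciferase-infected HFFs (MOI 1 PFU/cell) 72 h post infection at 37C; compounds added after 16 h cell attachment; activity normalized between buffer-only basal and Salinomycin (10uM) inhibitor controls.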
# FMDV antiviral: foot and mouth disease virus antiviral activity. FMDV antiviral cell-based qHTS. Potency, µM (titrated, usually from 57.9 µM), inactives show at the top dose activity change, negative = inhibition, usual class: inhibitors. hit rate 1.2% among 410,000. AID 1159524; calls by dose curve; tested in HEK293T cells; further: read-out not given here; potency means the concentration at half of the fitted maximal effect; nearly all actives have a fitted effect of over 45% in size
# Vaccinia Venus: vaccinia inhibition (Venus reporter); Vaccinia virus Venus reporter expression, fluorescence; Potency, µM (doses to about 36.5 µM), for the others: at the top dose activity change, negative = inhibition, most hits filed as inhibitors; hit rate 0.46% among 330,000; AID 720580; calls by dose curve; tested in A549 cells; further: potency means the concentration at half of the fitted maximal effect; nearly all actives have a fitted effect of over 30% in size
# VACV mCherry inh: inhibitors of vaccinia virus infection (mCherry reporter signal). hit rate 0.63% among 310,000. Vaccinia virus mCherry reporter infection, fluorescence. AID 720579. Potency, µM (doses to about 36.5 µM), for inactives: top-dose activity change, negative = inhibition, most hits filed as inhibitors; calls by dose curve; tested in A549 cells; further: potency means the concentration at half of the fitted maximal effect; nearly all actives have a fitted effect of over 35% in size
# HCV inhibitor: blocks hepatitis C virus; hit rate 3.4% among 340,000; Huh7.5.1 HCVcc-Cre infection, luciferase reporter, 44 h; Potency, µM (series often up to 41.8 µM), for the others: at the highest dose activity change, negative = inhibition, usual class: inhibitors; AID 651820; active means well fitted inhibition curve with a large enough effect; inconclusive means small, poorly fitted or top-dose-only effect, or another doubt; inactive means no such curve, though single readings can be large or run the other way; further: potency means the concentration at half of the fitted maximal effect
#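 Whole-lifecycle infectious HCVcc-Cre system; cells 1,000/well, compound then virus (~0.5 moi) added 4 h after plating, 44 h culture. Luciferase read 15 sec following 15 min substrate incubation, room temp.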
# Starred values were filed as active, the others as inactive; i = inactive; ? = inconclusive; . = no result given. Rows were chosen to be rich in hits. Some 7.3% of all compounds tested hit in one or more screens of this group. On the % scale 0 is the no-effect control and ±100 the full control effect.
SMILES,HCMV inh,FMDV antiviral,Vaccinia Venus,VACV mCherry inh,HCV inhibitor
COC(=O)c1onc(-c2ccccc2)c1C(=O)OC,2.7,-9.9%,3.3%,.,25.8%
COC(=O)C1CCCCN1Cc1ccc2c(c1)CN(C(=O)c1ccc(C)s1)CCO2 (stereo unspecified),.,-0.4%,3.8%,-4.5%,.
Cc1c(C(=O)Nc2nc(-c3ccccn3)cs2)oc2ccccc12,.,1.4%,.,.,2.82µM*
COc1ccc(-n2nnnc2/C=C\Nc2ccccc2C(=O)c2ccccc2)cc1,1.1,1.6%,.,.,7.94µM*
Cn1c(=O)c2sccc2n(Cc2cccc(Br)c2)c1=O,20.8,-29.5%,-19.1%,-9.5%,11.2µM*
C=CCc1cccc(/C=N/NC(=O)CN2CCN(Cc3ccccc3)CC2)c1O,.,-16.1%,.,.,.
Cc1cccc(Cn2c(C)c(C)c3cc(C(=O)NCc4ccco4)ccc32)c1,0.0,-7.1%,-29.7%,?,.
COc1ccc2c(c1)cc1c(=O)n(CC(=O)NC3CCCCC3)nc(C)n12,-9.1,-1.6%,-3.4%,-3.0%,.
O=C(Cc1ccccc1)CC(CC(=O)c1ccccc1)c1ccccc1 (stereo unspecified),-34.9,-0.5%,-15.4%,-6.1%,.
CC(=O)Nc1ccc(S(=O)(=O)NCCSCc2ccccc2Cl)cc1,-84.4*,-27.3%,?,-15.3%,?
CCCC(=O)NCc1nc2cccnc2n1Cc1ccc(F)cc1,4.8,-9.2%,1.5%,-7.3%,.
CCCCCN1C(=O)c2cc(OC)ccc2[C@@]2(C(=O)OCC)Cc3cc(OC)ccc3[C@@H]12,-104.9*,3.16µM*,?,?,.
CC[C@@H](C(=O)[C@@H](C)[C@@H](O)[C@H](C)[C@@H]1O[C@@H]([C@@H](CC)C(=O)O)CC[C@@H]1C)[C@H]1O[C@]2(C=C[C@@H](O)[C@]3(CC[C@@](C)([C@H]4CC[C@](O)(CC)[C@H](C)O4)O3)O2)[C@H](C)C[C@@H]1C,-98.1*,?,11.2µM*,2.51µM*,0.355µM*
COc1ccc(CCC(=O)Nc2c(-c3ccc(N(C)C)cc3)[nH][nH]c2=O)cc1,-68.0*,-9.3%,-9.2%,25.9%,.
CC(O)CNc1nc2c(c(=O)n(C)c(=O)n2C)n1Cc1cccc(Br)c1 (stereo unspecified),-34.9,.,-22.9%,-11.7%,11.2µM*
CC(=O)c1ccc(NC(=O)c2ccc3nc(-c4ccco4)c(-c4ccco4)nc3c2)cc1,.,?,-18.1%,-3.9%,?
CN(C)c1ccc(/C=N/NC(=O)c2ccc3c(c2)OCO3)cc1,-66.0*,57.1%,.,.,-3.5%
COc1ccc(OC)c(/C=C2\Cc3ccccc3C2=O)c1,.,.,-9.1%,-25.4%,.
Cn1nc(-c2ccc(OCC(=O)Nc3cccnc3)cc2)c2ccccc2c1=O,97.5,35.5µM*,.,.,?
COc1ccc(CNCc2ccc3c(c2)n(C)c(=O)n3C)cc1,1.1,6.4%,-10.1%,-18.7%,.
O=C(N/N=C/c1ccc([N+](=O)[O-])o1)c1ccc2c(c1)OCO2,-96.5*,-25.0%,.,.,?
COc1ccccc1OCC(=O)Nc1ccc(S(=O)(=O)N(C)c2ccccc2)cc1,-2.2,-11.6%,.,.,11.2µM*
CCOc1ccc(OC(=O)c2cn(-c3ccc(C)cc3)c(=O)c3ccccc23)cc1,7.3,-27.3%,-9.3%,-12.1%,.
C=CCn1c(SCC#N)nc2cc(Cl)ccc2c1=O,.,.,-18.8%,16.6%,.
Cc1ccc(NC(=O)c2cc(S(=O)(=O)N3CCCCC3)cs2)cc1,-81.2*,.,?,-28.4%,?
SMILES,HCMV inh,FMDV antiviral,Vaccinia Venus,VACV mCherry inh,HCV inhibitor
COc1ccccc1CN1CCCC(C(=O)c2ccccc2SC)C1 (stereo unspecified),-5.3,-20.9%,-20.3%,-12.9%,-44.7%
CCCN(CC1CC1)c1nc(N)c2c(N)nc(OC)cc2c1C#N,-13.7,?,?,11.2µM*,-12.8%
CCOc1cc2c(C#N)c(N(CC)CC)nc(N)c2c(N)n1,5.0,13.4%,?,?,3.3%
CCOc1cc(/C=N/NC(=O)c2ccc(N(C)S(=O)(=O)c3ccccc3)cc2)ccc1OC,34.3,?,-14.9%,-24.9%,8.91µM*
O=C(CN1C(=O)CC(c2ccccc2)Sc2ccccc21)Nc1cccc(Cl)c1 (stereo unspecified),-19.1,0.0%,-14.4%,-23.3%,.
Cc1nc(-c2ccc(Cl)cc2)sc1CCNC(=O)C(=O)Nc1ccc2c(c1)OCO2,33.1,2.6%,?,?,.
COc1ccc(C(=O)NCC2Cc3c(F)ccc(-c4nc(C)cnc4C)c3O2)cc1F (stereo unspecified),.,-5.2%,2.2%,-6.1%,.
Cc1cc(C)n(-c2nc3ccccc3c(=O)n2OCC#N)n1,-88.9*,-15.5%,?,2.51µM*,?
